BRCA1 expr act: activators of BRCA1 expression; MCF7-BRCA1-FFLuc reporter, luminescence, 48 h; response scale: scaled: vehicle 0%, 10 µM genistein 100%; Potency, µM (highest dose often 46.1 µM), for the others: at the top dose activation, actives largely listed as activators; 1.1% of 380,000 active; note: potency is the fitted concentration of half-maximal effect; nearly all actives have a fitted effect of over 80% in size
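Activators of BRCA1 expression were detected as increased firefly luciferase luminescence in engineered MCF7 cells after 48 h compound incubation. Signals were scaled to genistein 10 microM as full activation.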
Nrf2 inh: blocks Nrf2 signaling; A549 ARE-Fluc reporter, luciferase luminescence, 18-24 h; AID 504444; Potency, µM (top dose mostly 46 µM), for inactives: at the highest dose activity change, negative = inhibition, usual class: inhibitors; 2.1% of 360,000 active; note: potency is the fitted concentration of half-maximal effect; % is set by controls: 0 for no effect and ±100 for the full control effect; nearly all actives have a fitted effect of over 60% in size
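A549 ARE_Fluc cells, 5000/well, 5% FBS OPTI-MEM; compounds in dose-response, 18-24 h at 37 °C/5% CO2; CellTiter-Fluor viability read (Ex 405/Em 525), then BugLite luciferase luminescence = Nrf2 activity.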
A549 tox: counter-screen for Nrf2 inhibitors: cytotoxicity in A549 cells. Potency, µM (titrated, usually from 46 µM), without a hit: at the top dose activity change, negative = cytotoxicity, actives largely listed as inhibitors. AID 504648. 0.16% of 390,000 active. A549 ARE-Fluc cells, CellTiter-Fluor viability, 18-24 h; note: potency is the fitted concentration of half-maximal effect; % is set by controls: 0 for no effect and ±100 for the full control effect
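A549 ARE_Fluc cells in 5% FBS OPTI-MEM were exposed to compounds in concentration-response for 18-24 h at 37 deg C. Viability was read by CellTiter-Fluor fluorescence (Ex 405/Em 525) after 30 min, before the luciferase read.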
p53 reactivation: restores transcriptional activity of mutant p53; H1299 p53-A138V BP100-luciferase reporter, luminescence, 24 h; Potency, µM (titrated, usually from 92.2 µM), without a hit: at the highest dose activity change, positive = activation, most hits filed as activators; 0.063% of 320,000 active; AID 504706; note: potency is the fitted concentration of half-maximal effect; % of control where 0% means no effect; nearly all actives have a fitted effect of over 45% in size
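p53-null H1299 cells stably carrying temperature-sensitive p53-A138V and a BP100-luciferase reporter were pinned with compounds (4-point, 1:5 series) and held 24 hrs at 37 deg C. Luminescence was read 10 min after detection reagent.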
IL-2 act: activators of IL-2; IL-2 activation reporter assay, cell-based qHTS; stimulated with anti-CD3/CD4/CD28 beads; in transgenic mouse T cells; activation, % (series mostly up to about 46 µM); 0.065% of 360,000 active; in the data active = activation above about 50%; inconclusive = mostly about 30% to 49%; note: 0% is about no effect
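EGFP and DsRed fluorescence is measured by plate cytometry in unstimulated transgenic mouse T cells exposed to compound for 60 minutes, then stimulated 18 hours at 37 degrees C with anti-CD3/anti-CD4 beads plus anti-CD28.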
Nrf2 activator: Nrf2 pathway activation. AREc32 ARE-luciferase reporter (MCF7-derived line), luminescence, 24 h. Potency, µM (highest dose often 46.1 µM), without a hit: at the top dose activation, most hits filed as activators. 0.31% of 410,000 active. AID 624171; note: potency is the fitted concentration of half-maximal effect; % of control where 0% means no effect; nearly all actives have a fitted effect of over 65% in size
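Steps: seed AREc32_Fluc cells (1000/well, 5% FBS OPTI-MEM); incubate overnight at 37 deg C; add 23 nL compound; incubate 24 hr; add Steady-Glo; hold 30 min RT; read luminescence.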
The depositor's hits bear a star; ? = inconclusive; . = no result shown. An excerpt weighted towards active compounds, which were near 3.2% of everything screened. Unless noted, calls come from the whole dose curve; as a rule, active = well fitted curve in the direction sought with a large enough effect; inconclusive = small, poorly fitted or top-dose-only effect, or another doubt; inactive = no such curve, though single readings can be large; an effect the other way counts as inactive or inconclusive.

SMILES	BRCA1 expr act	Nrf2 inh	A549 tox	p53 reactivation	IL-2 act	Nrf2 activator
CN(Cc1cnn(Cc2ccccc2)c1)C(=O)c1cccc(S(=O)(=O)N2CCOCC2)c1	-22%	-11%	-5%	15%	0	0%
COc1cccc(NC(=O)CCc2nc(-c3cc(OC)c(OC)c(OC)c3)no2)c1	-2%	-28%	4%	.	.	6%
CC1(C)CC(=O)C(=Cc2cn(-c3ccccc3)nc2-c2ccccc2)C(=O)C1	6%	0%	0%	.	-1	0%
COc1ccccc1/C=C/C(=O)c1ccccc1	3%	?	7%	32µM*	0	?
CC1(c2ccc(OCC#N)cc2)C=C(c2ccc(OCC#N)cc2)n2nc(C(F)(F)F)nc2N1 (centres undefined)	-87%	23µM*	?	-19%	-6	11%
CCc1ccc(C(=O)Nc2ccc3nc(C)ccc3c2)cc1	3.2µM*	-17%	-6%	?	-3	2%
CC1=Nc2cc(C(=O)NC3CCCC3)ccc2Sc2ccc(C)cc21	-21%	7%	-7%	.	.	0%
CN1/C(=C\C(=O)C[n+]2cccc(C(N)=O)c2)C(C)(C)c2ccccc21	-33%	-6%	-9%	2%	0	0%
O=C(c1nn(Cc2ccccc2)c(=O)c2ccccc12)N1CCc2ccccc2C1	-46%	23µM*	?	5%	0	0%
O=C1CCc2cc(S(=O)(=O)Nc3ccc(Cl)c(Cl)c3)c(F)cc2N1	.	0%	5%	.	.	.
S=C(NCCCN1CCOCC1)N1CCN(c2nc(-c3ccc(Cl)cc3)cs2)CC1	-67%	13µM*	?	1%	-2	-3%
CCCCOc1ccc(C(=O)N/C(=C\c2ccc(Br)cc2)C(=O)NC2CCCCC2)cc1	.	-9%	4%	.	.	0%
Nc1cc(-c2ccc(Br)cc2)nn1Cc1ccccc1	20%	10µM*	-11%	8%	0	3%
Cc1c(P(=S)(c2ccccc2)c2ccccc2)[n+]2ccccc2n1CC(=O)c1ccccc1	.	-7%	3%	.	.	.
Cc1ccc(-c2cnc(NCc3c(F)cccc3Cl)n2C)cc1	21%	18%	-4%	.	.	6%
COc1ccc(-c2cn3nc(N4CCCC(C(=O)Nc5cccc(Cl)c5C)C4)sc3n2)cc1 (centres undefined)	.	-16%	-8%	.	.	0%
O=C(OCC#CCSc1nnc(-c2cccc3ccccc23)o1)c1ccc(F)c(F)c1	.	10%	-3%	.	.	.
CN1CCN(C(=O)C2=C[C@H](c3csc4ccccc34)C[C@H](OCc3ccc(CO)cc3)O2)CC1	0%	2%	-3%	-1%	-1	-1%
Cc1ccc(NC(=O)CSc2nc3ccc(NC(=O)CCc4ccccc4)cc3s2)cc1	0%	17%	0%	.	.	0%
Fc1ccc2[nH]c3c(Cl)ncnc3c2c1	-9%	4%	-1%	7%	-1	14%
C[C@H]1C(=O)N(S(=O)(=O)c2ccccc2[N+](=O)[O-])[C@H]1c1ccc(-c2ccccc2)cc1	.	20%	0%	.	.	.
O=S(=O)(Nc1cccc2cccnc12)c1ccccc1O	.	?	-1%	.	.	.
O=C(NC1(C(F)(F)F)C(=O)Nc2c1c(=O)[nH]c(=O)n2-c1ccccc1)c1ccccc1Cl (centres undefined)	.	.	8%	.	.	-1%
COc1ccc(NC(=O)COC(=O)c2cc(=O)c3ccccc3o2)cc1OC	-7%	21%	0%	9%	-5	13µM*
S=C(Nc1ccc(Cl)cc1)Nc1ccc2c(c1)OCCO2	7.1µM*	-14%	-7%	?	-3	0%
SMILES	BRCA1 expr act	Nrf2 inh	A549 tox	p53 reactivation	IL-2 act	Nrf2 activator
Cc1ccc(-c2csc(NC(=S)NC(=O)/C=C/c3ccco3)n2)cc1	-69%	.	?	26%	5	27%
c1ccc(Nc2ncnc3sccc23)cc1	18%	2%	4%	2%	1	2%
O=C(N/N=C/c1ccncc1)c1cccs1	13µM*	?	3%	-6%	-4	4%
Cc1cc(C)nc(SCc2ccc(C(=O)N/N=C/c3ccncc3)cc2)n1	-36%	-22%	1%	-5%	-1	0%
O=C(N/N=C/c1ccc([N+](=O)[O-])o1)C1CCCC1	-51%	16µM*	?	11%	-1	-1%
O=C(Nc1ccc2c(c1)OCCO2)c1ccc(Cl)c(Cl)c1	13µM*	?	-10%	16%	-4	5%
Cc1ccc(CNC(=O)CSc2nc3c(sc4ccccc43)c(=O)n2CCCC(=O)NCCO)cc1	.	10%	-1%	.	.	-1%
Nc1nonc1N/N=C\c1ccccc1	22%	-1%	3%	3%	-3	-1%
Cc1cc(C)cc(C(=O)OCC(=O)Nc2cccc(S(=O)(=O)NC3=NCCCCC3)c2)c1	-33%	23µM*	?	-10%	-1	2%
CCOc1ccc(Nc2cc(C)nc(N3CCOCC3)n2)cc1	12%	11%	?	-7%	1	1%
CNc1cccc(-c2ccc(C(C)=O)s2)n1	6.3µM*	.	.	.	1	18%
Cc1cnc(-c2nnc(N(C)C(=O)C3CCOC3)s2)cn1 (centres undefined)	7.9µM*	5%	-2%	?	0	-1%
O=C(Cn1cnc2c(NCc3ccccc3)ncnc21)N1CCN(c2ccccn2)CC1	6%	-10%	2%	-2%	0	1%
Cc1cnc(C(=O)Nc2ccc(OC(F)(F)F)cc2)cn1	34%	-27%	-16%	.	1	2%
CC1(C)CC(=O)c2cnc(N3CCc4ccccc4C3)nc2C1	7.1µM*	?	-13%	32%	-2	6%
Brc1ccc2ncnc(Nc3ccc(N4CCOCC4)cc3)c2c1	-65%	12µM*	-18%	-2%	-1	2%
O=[N+]([O-])c1ccc(Sc2cccc[n+]2[O-])c2nonc12	-92%	?	18µM*	-15%	-3	-3%
Cc1ccc(CNc2nc3c([nH]2)c(=O)n(C)c(=O)n3C)cc1	-13%	9.2µM*	-24%	-2%	0	0%
CCOc1ccc(N(CC(=O)Nc2ccc(C)c(C)c2)S(=O)(=O)c2c(C)noc2C)cc1	-82%	13µM*	-12%	17%	-3	0%
COCC(C)n1c(SCc2ccc(OC)c(F)c2)nc2ccccc2c1=O (centres undefined)	-27%	23µM*	5%	2%	-1	0%
COc1ccc(C(=O)Oc2cc(-c3ccc(OC)c(OC)c3)cc(=O)c3c(C)oc(C)c23)cc1	.	-7%	5%	.	.	-1%

Source: PubChem BioAssay (National Center for Advancing Translational Sciences (NCATS))
